Test results from PubChem BioAssay (NCATS).
Inconclusive results are not listed. Where a call stands in place of a potency, no number is given. Calls of active or inactive are those of the source. Calls come from the whole dose curve; as a rule, active = well fitted cell-killing curve with a large enough effect; inconclusive = small, poorly fitted or top-dose-only effect; inactive = no such curve, though single readings can be large or run the other way. Where a SMILES comes first, the peptide text is derived from it.

Test: qHTS of pediatric cancer cell lines to identify multiple opportunities for drug repurposing: Primary screen for LAN-5 cells (AID 1347100)
Details: LAN-5 neuroblastoma viability, CellTiter-Glo luminescence, 48 h; series mostly up to 46 µM
From the text: Drug repurposing or repositioning has been offered as a strategy for drug development in oncology programs. This approach has special potential for childhood cancers and other rare or orphan diseases, where the expected return on new drug development has been a disincentive to pharmaceuticals.
In this project we exploit the poly-pharmacology of drugs to discover new indications via phenotypic screening of a panel of 19 well-characterized cell lines derived from solid tumors seen in children and adolescents. The goal is to identify approved drugs with previously unrecognized anticancer properties that has the potential to reveal new mechanisms and biological processes involved in carcinogenesis or drug resistance. We employed a titration-based paradigm (quantitative high-throughput screening or qHTS), where all compounds were tested at multiple concentrations for their effect on cell viability. Concentration-response curves (CRCs) were derived directly from the primary screen, and both potency and efficacy values were used to identify compounds with robust bioactivity profiles. We screened the NIH Chemical Genomics Center (NCGC) Pharmaceutical Collection (NPC) and Mechanism Interrogation Plate (MIPE) small molecule collections of approved and investigational compounds against these cell lines; and measured metabolically active cells after 48 hours of compound treatment as a proxy for cell viability.
Assay Submitter: Nathalia J. Martinez, National Center for Advancing Translational Sciences, National Institutes of Health, Rockville, MD, USA; email: natalia.martinez@nih.gov
[1] Shen, M et al. Quantitative high-throughput phenotypic screening of pediatric cancer cell lines identifies multiple opportunities for drug repurposing. Oncotarget 2017 Dec 19;9(4):4758-4772. PMID 29435139.
The cells were obtained from University of North Carolina (UNC), Pediatric Preclinical Testing Program (PPT), and Coriell Institute (CI).
qHTS cell viability assay:
Cells were assayed in growth media at a density of 500-1,000 cells/well. Five microliters of cells were dispensed into 1,536-well, white, solid-bottom, TC-treated plates (Greiner Bio One) using a multidrop dispenser and incubated at 37 degrees C, 5% CO2, under a humidified atmosphere for 5 hours. Twenty-three nanoliters of compounds and controls (neutral control DMSO or positive control bortezomib at final concentration of 2.3 µM) were subsequently transferred by Kalypsys pintool. For primary screens, the MIPE collection was tested at 11-point dilutions (final concentrations range from 0.78 nM to 46 µM) and the NPC collection at 8-point dilutions (final concentrations range from 0.59 nM to 46 µM). Compounds tested in follow-up screens were assayed at 11-point dilutions. Cells were incubated for 48 hours, followed by addition of 3 µL of CellTiter-Glo (Promega). After a 15 min incubation at room temperature, samples were analyzed for luminescence intensity using a ViewLux High-throughput CCD imager equipped with clear filters.
Potency is the fitted concentration of half-maximal effect.

Compound	Potency
Cc1cc(CCCOc2c(C)cc(-c3noc(C(F)(F)F)n3)cc2C)on1	inactive
Nc1nnnn1-c1ccccc1	inactive
Oc1ccccc1	inactive
CC(C)(Oc1ccc(Cl)cc1)C(=O)OCCCOC(=O)C(C)(C)Oc1ccc(Cl)cc1	inactive
C/C(=N/NC(=O)c1ccncc1)C(=O)O	inactive
C[N+](C)(CCOc1ccccc1)Cc1cccs1	inactive
CCN(CC)C(=O)C1CN2CCc3cc(OC)c(OC)cc3C2CC1OC(C)=O (stereo not given)	inactive
CCCCCOc1ccc(C2SC(=O)NC2=O)cc1OCC (stereo not given)	inactive
O=C(O)Cn1c(=O)n(Cc2ccc(Br)cc2F)c(=O)c2ccc(Cl)cc21	inactive
CCCCCN(CCCOC)C(=O)C(CCC(=O)O)NC(=O)c1ccc(Cl)c(Cl)c1 (stereo not given)	inactive
CN(C)CCN(Cc1ccsc1)c1ccccn1	0.001 µM (active)
CCCCOC(=O)CCCCCCCCC(=O)OCCCC	inactive
CN1CC(=O)N2[C@H](c3ccc4c(c3)OCO4)c3[nH]c4ccccc4c3C[C@@H]2C1=O	inactive
CC(C)(C)CC(=O)OCC(=O)[C@@]1(O)CC[C@H]2[C@@H]3CCC4=CC(=O)C=C[C@]4(C)[C@H]3[C@@H](O)C[C@@]21C	inactive
CCOC(=O)c1ccc(OCCN2C[C@H](O)[C@@H](O)[C@H](O)[C@H]2CO)cc1	inactive
Cc1ncc(CO)c(CO)c1O	inactive
O=C(O)Cn1cnnn1	inactive
CC(C)C(=O)OCc1cccc(OC(=O)[C@@H]2N3C(=O)[C@@H](NC(=O)Cc4ccccc4)[C@H]3SC2(C)C)c1	inactive
CCCCCCCCCCCC[N+](C)(C)Cc1ccccc1	inactive
COc1cc(NS(=O)(=O)c2ccc(N)cc2)nc(C)n1	inactive

Compound	Potency
CCCCC/C=C\C/C=C\CCCCCCCC(=O)NC(C)c1ccccc1 (stereo not given)	inactive
CC(=O)CC/C=C(\C)CC/C=C(\C)CC/C=C(\C)CCC=C(C)C	inactive
COc1cc(C(=O)NC2CCCNC2)cc(OC)c1OC (stereo not given)	inactive
Cc1c(N)cccc1C(F)(F)F	inactive
O=C(O)C1CCC1	inactive
COc1cc2nc(Cl)nc(N)c2cc1OC	inactive
Nc1ccc(O)cc1	15 µM (active)
O=C(O)[C@H](O)[C@@H](O)[C@H](O[C@@H]1O[C@H](CO)[C@H](O)[C@H](O)[C@H]1O)[C@H](O)CO	inactive
C[C@H]1NCc2cc(-c3ccc4c(=O)c(C(=O)O)cn(C5CC5)c4c3OC(F)F)ccc21	inactive
C[C@]12CCC(=O)C=C1CC[C@@H]1[C@@H]2[C@@H](O)C[C@@]2(C)[C@H]1CC[C@]2(O)C(=O)COC(=O)CCC(=O)O	inactive
CC(=O)OCC(=O)[C@@]1(O)[C@H](OC(C)=O)C[C@H]2[C@@H]3CCC4=CC(=O)C=C[C@]4(C)[C@@]3(F)[C@@H](O)C[C@@]21C	inactive
CC(C)C[C@@H]1[C@H](c2ccccc2)OC(=O)N1CCCN1CCCCCC1	inactive
CCOC(=O)CN1CCCC1=O	inactive
C#CC(C)(CC)OC(=O)c1ccccc1C(=O)O (stereo not given)	inactive
COc1cc(OC)nc(O[C@H](C(=O)O)C(OC)(c2ccccc2)c2ccccc2)n1	inactive
NS(=O)(=O)c1ccc(N2CCCCS2(=O)=O)cc1	inactive
O=c1[nH]c2ccccc2c(=O)n1CCCl	inactive
CN1CCCN(C(c2ccccc2)c2ccc(Cl)cc2)CC1 (stereo not given)	15 µM (active)
CC(=O)N[C@@H](CO)C(=O)N[C@@H](CC(=O)O)C(=O)N[C@@H](CCCCN)C(=O)N1CCC[C@H]1C(=O)O (Ac-SDKP-OH)	inactive
CO[C@@H]1[C@@H](O[C@@H]2O[C@H](C)[C@@H](O[C@H]3C[C@@](C)(O)[C@@H](O)[C@H](C)O3)[C@H](N(C)C)[C@H]2O)[C@@H](CC=O)C[C@@H](C)[C@@H](O[C@@H]2CC[C@H](N(C)C)[C@@H](C)O2)/C=C/C=C/C[C@@H](C)OC(=O)C[C@H]1OC(C)=O	inactive
